Reference: the supplement of paper PMC9492666
Structures can show the parent of a compound that is named as a salt.

Experiments:
HCC1937 = assay: relative cell viability, compound alone, vs DMSO (fraction of DMSO control); higher = less growth inhibition; details: 72 h
MDA-MB-231 = assay: as above; details: 72 h
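Further: viability read out with the CCK-8 kit in 96-well plates, screening a set of 303 compounds acting on lipid metabolism targets.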

SMILES | relative cell viability (HCC1937) | relative cell viability (MDA-MB-231)
COc1ccc(-c2coc3cc(OC)ccc3c2=O)cc1 [4',7-Dimethoxyisoflavone] | 0.486 | 0.693
COc1ccc(-c2cc(=O)c3c(O)c(OC)c(O)cc3o2)cc1OC [Eupatilin] | 0.622 | 0.739
O=C(c1ccc(NS(=O)(=O)c2cccc3cccnc23)cc1)N1CCN(CC2CC2)CC1 [Mitapivat] | 0.95 | 0.935
O=C(Nc1ccccc1)c1cc([N+](=O)[O-])ccc1Cl | 1.08 | 1.03
Cc1cc(C)c(S(=O)(=O)Nc2cccc(C(F)(F)F)c2)c(C)c1 | 1.12 | 1.18
CCOC(=O)C(C)(C)Oc1ccc(Cl)cc1 [Clofibrate] | 1.15 | 0.9
CC(C)=CCC(O)C1=CC(=O)c2c(O)ccc(O)c2C1=O (single isomer, unassigned; (+)) [(+)-Shikonin] | 0.2 | 0.529
CC(C)CCC[C@@H](C)[C@H]1CC[C@H]2[C@@H]3CCC4=CC(=NO)CC[C@]4(C)[C@H]3CC[C@]12C [Olesoxime] | 0.978 | 0.789
COc1ccc(-c2c[nH]c3nccc(-c4ccsc4)c23)c(OC)c1 | 0.993 | 0.935
C=C(C)[C@@H]1CCC2=CC(=O)C[C@@H](C)[C@]2(C)C1 [Nootkatone] | 0.882 | 1.02
O=C(CCCCc1ccc2c(c1)OCO2)N1CCCCC1 | 0.608 | 0.838
CC[C@H]1[C@@H](O)[C@@H]2[C@H](CC[C@]3(C)[C@@H]([C@H](C)CCC(=O)O)CC[C@@H]23)[C@@]2(C)CC[C@@H](O)C[C@@H]12 [Obeticholic Acid] | 0.901 | 0.856
O=C(O)CN(CC(=O)O)c1ccccc1OCCOc1ccccc1N(CC(=O)O)CC(=O)O | 0.633 | 0.899
CC(C)OC(=O)C(C)(C)Oc1ccc(C(=O)c2ccc(Cl)cc2)cc1 [Fenofibrate] | 1.16 | 0.955
CCN(CC)CCCC(C)Nc1c2ccc(Cl)cc2nc2ccc(OC)cc12 (centres undefined) [Quinacrine dihydrochloride] | 0.212 | 0.306
CN(C)C(=N)NC(=N)N [Metformin hydrochloride] | 0.98 | 0.95
CC(C)(C)NC(=O)[C@H]1CC[C@H]2[C@@H]3CC[C@H]4NC(=O)C=C[C@]4(C)[C@H]3CC[C@]12C [Finasteride] | 1.17 | 0.934
c1cc(-c2cnn3cc(-c4ccc(OCCN5CCCCC5)cc4)cnc23)ccn1 [Dorsomorphin] | 0.216 | 0.383
CN1CCN(C(=O)C2C(C(=O)O)[C@H]3CC[C@@H]2O3)CC1 (some centres undefined) | 0.568 | 0.616
CCNC1(C(N)=O)CCN(c2ncnc3c2nc(-c2ccccc2Cl)n3-c2ccc(Cl)cc2)CC1 [Otenabant] | 0.906 | 0.915
O=C(ON1C(=O)CCC1=O)N1CCN(C(c2ccc(Cl)cc2)c2ccc(Cl)cc2)CC1 [Cravatt Reagent] | 1.26 | 0.975
Cc1cccc(Nc2cc(Cl)nc(SCC(=O)O)n2)c1C [Pirinixic Acid] | 0.824 | 0.88
O=C(O)CCCc1cc2cc(Cl)ccc2n1S(=O)(=O)c1ccc2ncsc2c1 [Lanifibranor] | 0.754 | 1.07

SMILES | relative cell viability (HCC1937) | relative cell viability (MDA-MB-231)
O=C(NC1CCN(CCCCC2(C(=O)NCC(F)(F)F)c3ccccc3-c3ccccc32)CC1)c1ccccc1-c1ccc(C(F)(F)F)cc1 [Lomitapide] | 0.293 | 0.695
CN(C)C(=O)Nc1cccc(-c2ccc(N(C)C)cc2)c1 [Atglistatin] | 0.661 | 0.83
NC(=O)c1cnccn1 [Pyrazinamide] | 0.654 | 0.841
CCOc1cc(CC(=O)N[C@@H](CC(C)C)c2ccccc2N2CCCCC2)ccc1C(=O)O [Repaglinide] | 1.02 | 0.938
O=C(O)Cc1cccc(OCCCN(Cc2cccc(C(F)(F)F)c2Cl)CC(c2ccccc2)c2ccccc2)c1 | 0.78 | 1.11
COc1cc(C(C)=O)ccc1O [Acetovanillone] | 0.833 | 0.891
O=C(CC(C(=O)O)c1c[nH]c2ccccc12)c1ccc(F)cc1F (centres undefined) [Mitochonic acid 5] | 1.26 | 1.19
C/C=C(\CC[C@@H](C)[C@H]1CC[C@H]2[C@@H]3CC=C4C[C@@H](O)CC[C@]4(C)[C@H]3CC[C@]12C)C(C)C [Fucosterol] | 1 | 0.968
c1cc(-c2cnn3cc(-c4ccc(OCCN5CCCCC5)cc4)cnc23)ccn1 [Dorsomorphin dihydrochloride] | 0.138 | 0.301
COc1ccc(-c2cc(=O)c3c(O)c(OC)c(OC)c(OC)c3o2)cc1OC | 0.699 | 0.82
CC(=O)N1CCN(c2ccc(OCC3COC(Cn4ccnc4)(c4ccc(Cl)cc4Cl)O3)cc2)CC1 (centres undefined) [Ketoconazole] | 1.3 | 0.897
COc1ccc2c(c1)CCC1C2CCC2(C)C(NCCCCCCN3C(=O)C=CC3=O)CCC12 (centres undefined) | 0.699 | 0.806
C[C@@H](Nc1nc(N[C@H](C)C(F)(F)F)nc(-c2cccc(Cl)n2)n1)C(F)(F)F [Vorasidenib] | 0.708 | 0.914
Cc1cc(C)c(S(=O)(=O)N(CCc2cccc(Br)c2)Cc2ccc(-c3cccc(S(C)(=O)=O)c3)cc2)c(C)c1 | 0.708 | 0.862
Cc1cc(SCc2sc(-c3ccc(C(F)(F)F)cc3)nc2C)ccc1OCC(=O)O | 0.916 | 0.857
NC(=O)c1cccc(-c2cccc(OC(=O)NC3CCCCC3)c2)c1 | 0.822 | 1.02
O=C(OC(C(F)(F)F)C(F)(F)F)N1CCN(Cc2ccc(C(F)(F)F)cc2N2CCCC2)CC1 | 0.999 | 1.01
C[C@H]1N=C(N(C)C)N=C(N)N1 [Imeglimin hydrochloride] | 0.912 | 0.838
OC[C@H]1O[C@@H](Oc2cc(O)cc(/C=C/c3ccc(O)cc3)c2)[C@H](O)[C@@H](O)[C@@H]1O [Polydatin] | 1.07 | 0.871
CCCCCCCCCCC[C@@H](C[C@@H]1OC(=O)[C@H]1CCCCCC)OC(=O)[C@H](CC(C)C)NC=O [Orlistat] | 0.977 | 0.809
Oc1ccc2c(c1)OCO2 [Sesamol] | 0.804 | 0.831
O=C(CCCCCCCC(=O)NCCO)NCCO [Adelmidrol] | 1.16 | 1.04
O=C(O)Cn1nnc(-c2cc(N3CCC(Oc4cc(F)ccc4Br)CC3)no2)n1 | 0.842 | 0.882

SMILES | relative cell viability (HCC1937) | relative cell viability (MDA-MB-231)
CC(C)c1nc(N(C)S(C)(=O)=O)nc(-c2ccc(F)cc2)c1/C=C/[C@@H](O)C[C@@H](O)CC(=O)O [Rosuvastatin] | 0.633 | 0.871
CC(C)(CCCCCC(O)CCCCCC(C)(C)C(=O)O)C(=O)O | 0.598 | 0.886
COc1cc(F)c(C(C)C)cc1-c1ccc(C(F)(F)F)cc1CN1C(=O)O[C@H](c2cc(C(F)(F)F)cc(C(F)(F)F)c2)[C@@H]1C [Anacetrapib] | 0.72 | 0.877
C=CCc1ccc(O)c(-c2cc(CC=C)ccc2O)c1 [Magnolol] | 1 | 0.968
Cc1coc2c1C(=O)C(=O)c1c-2ccc2c(C)cccc12 [Tanshinone I] | 0.287 | 0.51
CC(C)c1c(C(=O)Nc2ccccc2)c(-c2ccccc2)c(-c2ccc(F)cc2)n1CC[C@@H](O)C[C@@H](O)CC(=O)O [Atorvastatin Calcium] | 0.657 | 0.569
CCOP(=O)(OCC)C(=Cc1cc(C(C)(C)C)c(O)c(C(C)(C)C)c1)P(=O)(OCC)OCC | 0.631 | 0.779
COc1cc(N2CCN(C)CC2)ccc1Nc1ncc2c(n1)N(C)c1ccccc1C(=O)N2 | 0.666 | 0.655
O=C1/C(=C/c2cccs2)CC/C1=C\c1cccs1 | 0.766 | 0.84
O=c1cc(-c2ccc(O)c(-c3c(O)cc(O)c4c(=O)cc(-c5ccc(O)cc5)oc34)c2)oc2cc(O)cc(O)c12 [Amentoflavone] | 0.782 | 0.812
CC(=O)Oc1cc(C(F)(F)F)ccc1C(=O)O [Triflusal] | 1.1 | 0.982
CC(C)(O)c1ccccc1CC[C@@H](SCC1(CC(=O)O)CC1)c1cccc(/C=C/c2ccc3ccc(Cl)cc3n2)c1 [Montelukast] | 0.789 | 0.857
O=C1c2cc(CO)cc(O)c2C(=O)c2c(O[C@@H]3O[C@H](CO)[C@@H](O)[C@H](O)[C@H]3O)cccc21 [Aloe-emodin-8-O-beta-D-glucopyranoside] | 0.544 | 0.783
C=C[C@H]1CN2CC[C@H]1C[C@@H]2[C@@H](O)c1ccnc2ccc(OC)cc12 [Quinidine sulfate] | 0.803 | 1.02
Cn1c2cc([S+](C)[O-])sc2c2cnn(Cc3cccc(N)c3)c(=O)c21 (centres undefined) | 0.688 | 0.96
CC(C)c1cc(C(C)C)c(CC(=O)NS(=O)(=O)Oc2c(C(C)C)cccc2C(C)C)c(C(C)C)c1 [Avasimibe] | 0.707 | 0.832
COc1ccc2[nH]cc(CCNC(C)=O)c2c1 [Melatonine] | 0.76 | 0.783
CC1(C)CC[C@]2(C(=O)O[C@@H]3O[C@H](CO)[C@@H](O)[C@H](O)[C@H]3O)CC[C@]3(C)C(=CC[C@@H]4[C@@]5(C)CC[C@H](O[C@@H]6O[C@H](C(=O)O)[C@@H](O)[C@H](O)[C@H]6O[C@@H]6O[C@H](CO)[C@@H](O)[C@H](O)[C@H]6O)C(C)(C)[C@@H]5CC[C@]43C)[C@@H]2C1 [Ginsenoside Ro] | 1.02 | 0.9
Cc1ccc(CN(CC(O)COc2cccc3[nH]ccc23)C(C)(C)C)cc1 (centres undefined) | 0.994 | 0.988
O=C(NN1CCCCC1)c1nn(-c2ccc(Cl)cc2Cl)c(-c2ccc(C#Cc3ccc(C(F)(F)F)cc3)s2)c1CNS(=O)(=O)N1CCCC1 | 1.01 | 0.893
CC1(N)CCN(c2cnc(-c3cccc(Cl)c3Cl)c(N)n2)CC1 [SHP099 hydrochloride] | 0.768 | 1.02
